Data published in PubChem BioAssay AID1259240 (Keith Lab, Institute of Cancer Science, University of …, 2017).
Unmarked numbers belong to inactive results. Active and inactive are the calls of the source. No stated cut-off is given here; in the data, active means fold change mostly below about -2 (no sharp cut-off); inactive means mostly above about -1.8.

Test: TERT promoter activity modulators, primary screen, cell-based, luciferase reporter, human (AID 1259240)
Settings: A2780 TERT promoter luciferase reporter, 16 h; at 20 µM, fold versus average of vehicle-only wells

SMILES	fold change	outcome
CC1(C)CC(=O)c2sc(NC(=O)Cc3ccc(Br)cc3)nc2C1	-3.4 (active)	–
CCOP(=O)(OCC)C(Nc1ccccn1)c1ccc(F)cc1 (centres undefined)	-1.13	–
CCNC(=O)CC1C(=O)N(c2ccc(F)cc2)C(=O)N1CCC(C)C (centres undefined)	1.24	–
O=C1CCCC2=C1C(c1ccccc1Cl)n1nc(-c3ccccc3)nc1N2 (centres undefined)	–	inactive
Cc1ccc2c(c1)/C(=c1/sc3n(c1=O)CN(c1ccc(Cl)cc1)CN=3)C(=O)N2	-1.65	–
CCN1C(=O)C2(/C(=C(/O)c3ccc(OC)cc3)C(=O)C(=O)N2CCOC)c2ccccc21 (centres undefined)	1.29	–
Fc1ccc(OCc2nc(-c3ccc(-n4cccc4)cc3)no2)cc1	-1.22	–
O=C(CSc1nc(-c2ccco2)cc(C(F)(F)F)n1)N1CCOCC1	-2.11 (active)	–
COc1ccc(C2CC(=O)Nc3cc(OC)cc(OC)c32)c(OC)c1 (centres undefined)	-1.41	–
CCOC(=O)CCCSc1nc2sc(C)c(C)c2c(=O)[nH]1	-3.49 (active)	–
O=S(=O)(Nc1cccc(C(F)(F)F)c1)c1cccc2cccnc12	-1.42	–
CC(Sc1nc(-c2ccco2)nc2c1c(=O)n(C)c(=O)n2C)C(=O)O (centres undefined)	1.38	–
CCOc1ccc(N2CC(O)=C(c3nc4ccccc4c(=O)[nH]3)C2=N)cc1	–	inactive
CNC(=O)CN1C(=O)COc2ccc(S(=O)(=O)N3CCOCC3)cc21	-1.1	–
CCSc1nc2ccccc2n1S(=O)(=O)c1ccccc1	-2.48 (active)	–
CCOc1cc2c(cc1OCC)C(c1ccc(Br)cc1)CC(=O)N2 (centres undefined)	1.18	–
COc1ccc2cc3c(N)nn(C(=O)Cn4nc([N+](=O)[O-])c(Br)c4C)c3nc2c1	-1.45	–
COc1cc(-c2nc3s/c(=C\c4ccccc4Br)c(=O)n3n2)cc(OC)c1OC	1.02	–
COc1ccc(NC(=O)Nc2c(C)n(C)n(-c3ccccc3)c2=O)cc1	-1.33	–
CCOc1cccc2cc(S(=O)(=O)c3ccc(C(C)(C)C)cc3)c(=O)oc12	-1.2	–

SMILES	fold change	outcome
O=C(CSc1ncnc2ccccc12)NCc1ccc2c(c1)OCO2	-1.09	–
COc1cc2c(c(OC)c1OC)C(c1cccnc1)CC(=O)N2 (centres undefined)	-1.07	–
Cc1nc2cc(-c3ccccc3)nn2c(C)c1CCC(=O)O	-6.77 (active)	–
CC(C)C(NS(=O)(=O)c1ccc2c(c1)oc(=O)n2C)C(=O)NCc1cccs1 (centres undefined)	-1.35	–
CN(C)c1nc(C(N)=O)nc(N2CCOCC2)n1	1.62	–
CCOC(=O)c1oc2ccc(S(=O)(=O)n3nc(-c4ccc(OC)cc4OC)cc3N)cc2c1C	-1.57	–
CCN1CCN(C(=O)c2cc3c(=O)[nH]c4ccccc4c3n2C)CC1	1.05	–
COC(=O)c1cc(NS(=O)(=O)c2cccc3cccnc23)cc(C(=O)OC)c1	-1.91	–
S=c1nc(-c2ccccc2)n(CCCn2ccnc2)c2c1CCCC2	1.02	–
O=C(CSc1nc(-c2ccco2)cc(C(F)(F)F)n1)NCc1cccnc1	-1.4	–
CC(C)CCSc1nc(-c2ccc([N+](=O)[O-])cc2)nc2c1c(=O)n(C)c(=O)n2C	1.2	–
Cc1c(NC(=O)c2cc(CC(C)C)on2)c(=O)n(-c2ccccc2)n1C	-1.7	–
COc1cc(C(=O)Nc2ccc3oc(-c4ccncc4)nc3c2)cc(OC)c1OC	-1.49	–
O=C(CCN1C(=O)c2ccccc2S1(=O)=O)Nc1cc(Cl)ccc1Cl	1.22	–
COCCn1c(SCC(=O)Nc2nnc(C)s2)nc2c(c1=O)SC(C)C2 (centres undefined)	1.17	–
CCOC(=O)C1=C(CS(=O)(=O)c2ccccc2)NC(=O)NC1c1cccc(Br)c1 (centres undefined)	1.6	–
CCC(CO)NS(=O)(=O)c1ccc(OC)c(-c2nnc3c4ccccc4c(C)nn23)c1 (centres undefined)	-1.69	–
CCOC(=O)C1CCN(c2c(N3CCN(CC)CC3)c(=O)c2=O)CC1	1.21	–
CC(=O)N(C1=C(N(C)C)C(=O)c2ccccc2C1=O)c1cc(C)cc(C)c1	-1.54	–
